16 compounds from PubChem BioAssay (NCI) can be followed below.

Holding throughout (assay): NCI-60 one-dose screen, 48 h (100 = growth as untreated, 0 = no growth, -100 = all killed)
Test [1] deals with HCT-15 colon. To be noted: 10 µM.
For test [2], the system named is HT29 colon. To be noted: 10 µM.
The test system of test [3] is SNB-75 CNS. To be noted: 10 µM.
The subject of test [4] is SNB-19 CNS. The note with it: 10 µM.
For test [5], the system named is U251 CNS. To be noted: 10 µM.
The test system of test [6] is SK-MEL-5 melanoma. The note with it: 10 µM.
Test [7] deals with UACC-62 melanoma. To be noted: 10 µM unless noted.
Test [8] has as its system LOX IMVI melanoma. The note with it: 10 µM.
Test [9] relates to PC-3 prostate. To be noted: 10 µM.
The test system of test [10] is SK-MEL-28 melanoma. The note with it: 10 µM.

Where “and” joins values, the source holds several entries; their conditions need not be identical. Equal values may be shown once. This is part of a sample that, as a whole, favours compounds with a hit. Of some 83,000 tested, about 20% had one in any assay.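 Negative percent growth values reflect cell death: -40 means 40% of the cells present at the start died, and -100 means all died.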 Calls of active or inactive are those of the source. The calls were made as follows: active = growth percent below 10; inactive = the rest.

`CC(Cc1ccc2c(c1)OCO2)NN` (stereo not drawn): the growth in test [1] was 102% (inactive); in [2] it was 98.7% (inactive); in [3] it was 90.6% (inactive); in [4], 105% (inactive); in test [5] it was 88.9% (inactive); in [6] it was 93.6% (inactive). For the same compound, the growth in [7] was 95.6% (inactive); in test [8], 92.2% (inactive).
Consider `Cn1c(O)c(N=O)c(=O)n(C)c1=O`, for which the growth was 104% (inactive) and 111% (inactive) in test [1]; 117% (inactive) and 114% (inactive) in [2]; 99.3% (inactive) and 95.2% (inactive) in [3]; 107% (inactive) and 98.5% (inactive) in test [4]; 94.6% (inactive) and 109% (inactive) in [5]; 100% (inactive) and 98.1% (inactive) in [6]. In addition, the growth in [7] was 99.7% (inactive) and 93.3% (inactive); in test [8] it was 91.4% (inactive) and 94.4% (inactive).
Turning to `CC[C@@]1(O)C[C@H](OC2CC(N(C)C)C(O)C(C)O2)c2c(cc3c(c2O)C(=O)c2c(O)ccc(O)c2C3=O)[C@H]1C(=O)OC` (stereo partly drawn), the growth in test [1] is -43% (active); in test [2] it was -20.5% (active); in test [3], -88% (active); in test [4] it was -36.9% (active); in test [5], -90.8% (active); in test [6], -100% (active). Also, the growth in test [7] is -91.4% (active); in [8], -85.1% (active).
On to `NC(=O)c1cc([N+](=O)[O-])c(Cl)c([N+](=O)[O-])c1Cl`, for which the growth was -63.9% (active) in [1]; -88.4% (active) in test [2]; 65.1% (inactive) in test [3]; 74% (inactive) in test [4]; -81.5% (active) in [5]; 46.7% (inactive) in [9]. Besides, the growth was 5.65% (active) in test [7], -50% (active) in [8] and 39.6% (inactive) in test [10].
For the compound `C[C@H]1CC[C@@]2(NC1)O[C@H]1C[C@H]3[C@@H]4CC[C@H]5C[C@@H](O)CC[C@]5(C)[C@H]4CC[C@]3(C)[C@H]1[C@@H]2C`, the growth in [7] is 8.84% [100 µM] (active) and 2.39% [100 µM] (active).
As to `O=[N+]([O-])c1ccc(Br)c([N+](=O)[O-])c1`, the growth in test [1] was 36.6% (inactive); in [2], 75.4% (inactive); in [4] it was 101% (inactive); in test [5], 99.1% (inactive); in [6], 95.8% (inactive); in test [7], 103% (inactive). Further, in test [8], the growth is 13.3% (inactive).
Consider `CC(C)(C)OOC(=O)/C=C\C(=O)OOC(C)(C)C`, for which the growth in test [1] was 106% (inactive); in [2], 105% (inactive); in test [3], 98.5% (inactive); in [4], 91.9% (inactive); in [5], 99.2% (inactive); in test [6] it was 106% (inactive). Besides, the growth in [7] is 94.7% (inactive); in test [8], 107% (inactive); in test [10], 109% (inactive).
Consider `N#CCc1ccccc1`, for which the growth in test [1] was 102% (inactive); in test [2], 114% (inactive); in [3], 105% (inactive); in test [4], 98.6% (inactive); in test [5], 95.8% (inactive); in test [6] it was 99.4% (inactive). In addition, the growth in test [7] was 102% (inactive); in [8] it was 94.1% (inactive); in test [10], 106% (inactive).
On to `CC(C)c1cc([N+](=O)[O-])cc([N+](=O)[O-])c1O`, for which the growth is 108% (inactive) in test [1]; 103% (inactive) in test [2]; 107% (inactive) in test [4]; 103% (inactive) in [5]; 81.4% (inactive) in test [9]; 98.4% (inactive) in test [6]. For the same compound, the figures for the growth in [7] and in test [8] were 98.1% (inactive) and 93.7% (inactive), respectively.
Regarding `O=[N+]([O-])/C=C/c1ccc([N+](=O)[O-])cc1`, the growth in test [1] is -30.1% (active) and 12.6% (inactive); in test [2], -46.8% (active) and 72.9% (inactive); in [3], 48.7% (inactive) and 90.1% (inactive); in [4], 72.6% (inactive) and 96.2% (inactive); in test [5], -16.5% (active) and 87.8% (inactive); in test [6], 97.9% (inactive). In addition, the growth is 71.5% (inactive) and 81.1% (inactive) in test [7]; -90.1% (active) and 70% (inactive) in test [8]; 82.2% (inactive) and 103% (inactive) in test [10].
Turning to `COc1cc(/C=C/[N+](=O)[O-])cc(OC)c1OC`, the growth in test [1] is -9.12% (active); in [2] it was -27.1% (active); in test [3] it was 18.9% (inactive); in test [4] it was 56.5% (inactive); in test [5] it was 18.4% (inactive); in [7], -26.9% (active). Also, the growth in [8] is -71.7% (active).
Regarding `COc1ccc(/C=C(\C)[N+](=O)[O-])cc1OC`, the growth in test [1] was 0.0541% (active); in test [2], -67% (active); in [3], 56.5% (inactive); in test [4], 99.8% (inactive); in test [9], 51% (inactive); in [6] it was 54.6% (inactive). Besides, the growth in test [7] was 32.7% (inactive); in test [8], -58.7% (active); in [10], -67.2% (active).
For `Cc1ccc(C(=O)C2C(c3ccccc3)N2C2CCCCC2)cc1` (stereo not drawn), the growth is 99.3% (inactive) and 89.8% (inactive) in test [1]; 111% (inactive) and 84.9% (inactive) in test [2]; 97.5% (inactive) and 88.8% (inactive) in test [3]; 105% (inactive) and 94% (inactive) in [4]; 106% (inactive) and 93.1% (inactive) in [5]; 88.1% (inactive) and 99% (inactive) in [6]. In addition, the growth in [7] was 102% (inactive) and 91.2% (inactive); in [8], 99.9% (inactive) and 98.1% (inactive); in test [10] it was 105% (inactive) and 102% (inactive).
On to `O=S(=O)(F)c1ccc(Cl)cc1`, for which the growth was 98% (inactive) in test [1]; 106% (inactive) in test [2]; 92.9% (inactive) in test [3]; 101% (inactive) in [4]; 109% (inactive) in test [5]; 108% (inactive) in test [6]. The growth is 103% (inactive) in test [7], 96.7% (inactive) in test [8] and 119% (inactive) in test [10].
In the case of `O=C(O)c1cc(Cc2ccc(O)c(C(=O)O)c2)ccc1O` (tested in a mixture with another compound), the growth was 49.4% (inactive) in [1]; 25% (inactive) in [2]; 51.2% (inactive) in [3]; 85.6% (inactive) in test [4]; 70.4% (inactive) in [5]; 71.3% (inactive) in test [6]. Besides, the growth in [7] was 69.5% (inactive); in test [8] it was -47.3% (active); in test [10], 84.6% (inactive).
Take `CN(C)CC1(N)C(=O)NC(=O)NC1=O`: the growth is 102% (inactive) in [1]; 99.6% (inactive) in test [2]; 89.7% (inactive) in test [3]; 102% (inactive) in [4]; 96.3% (inactive) in [5]; 95.1% (inactive) in test [6]. The growth in test [7] was 97.5% (inactive); in [8] it was 104% (inactive); in [10] it was 95.1% (inactive).
